Where “and” joins values, the source holds several entries; their conditions need not be identical. Identical values can stand only once. This is part of a sample that, as a whole, favours compounds with a hit. Of some 83,000 tested, about 20% had one in any assay.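 Single-dose data. Exposure time 48 hours. Values below 10 considered active.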 Calls of active or inactive are those of the source.
Assays:
Assay in all cases: NCI-60 one-dose screen, 48 h (100 = growth as untreated, 0 = no growth, -100 = all killed)
HCT-15 colon = test system: HCT-15 colon
HT29 colon = test system: HT29 colon
SNB-75 CNS = test system: SNB-75 CNS
SNB-19 CNS = test system: SNB-19 CNS
U251 CNS = test system: U251 CNS
PC-3 prostate = test system: PC-3 prostate
SK-MEL-5 melanoma = test system: SK-MEL-5 melanoma
UACC-62 melanoma = settings: 10 µM
SK-MEL-2 melanoma = test system: SK-MEL-2 melanoma
LOX IMVI melanoma = settings: 10 µM

Measured: growth

ClCCn1c(CCl)nc2ccc(Cl)cc21
inactive: SNB-75 CNS; 10 µM 20.7% | SNB-19 CNS; 10 µM 47.9%
active: HCT-15 colon; 10 µM -31.5% | HT29 colon; 10 µM -59.8% | U251 CNS; 10 µM -67.2% | PC-3 prostate; 10 µM -63.9% | SK-MEL-5 melanoma; 10 µM -94.9% | UACC-62 melanoma -79.6% | SK-MEL-2 melanoma; 10 µM -56%

Nc1nc(N)c2cc(Sc3ccc4ccccc4c3)ccc2n1
active: HT29 colon; 10 µM 9.75%
inactive: HCT-15 colon; 10 µM 22.6% | SNB-75 CNS; 10 µM 53.5% | SNB-19 CNS; 10 µM 35.7% | U251 CNS; 10 µM 27.4% | PC-3 prostate; 10 µM 35.6% | SK-MEL-5 melanoma; 10 µM 23.4% | SK-MEL-2 melanoma; 10 µM 75.3%

Cc1cc(Cl)ccc1NC(=O)/C(Cl)=C1/Sc2ccccc2NC1=O
inactive: HCT-15 colon; 10 µM 88.2% | HT29 colon; 10 µM 107% | SNB-75 CNS; 10 µM 70.8% | SNB-19 CNS; 10 µM 94% | U251 CNS; 10 µM 94.7% | PC-3 prostate; 10 µM 78% | SK-MEL-5 melanoma; 10 µM 90% | LOX IMVI melanoma 73.6%

CC1CCC2(C(=O)O)CCC3(C)C(=CCC4C5(C)CC(O)C(O)C(C)(CO)C5C(O)CC43C)C2C1C (stereo not given)
active: SK-MEL-5 melanoma; 10 µM 4.98%
inactive: HCT-15 colon; 10 µM 112% | HT29 colon; 10 µM 110% | SNB-75 CNS; 10 µM 91.8% | SNB-19 CNS; 10 µM 98.7% | U251 CNS; 10 µM 103% | PC-3 prostate; 10 µM 97.5% | SK-MEL-2 melanoma; 10 µM 104%

O=C(O)c1ccccc1.[Ag]
inactive: HCT-15 colon; 10 µM 110% | HT29 colon; 10 µM 97.9% | SNB-75 CNS; 10 µM 110% | SNB-19 CNS; 10 µM 105% | U251 CNS; 10 µM 97% | PC-3 prostate; 10 µM 86.8% | SK-MEL-5 melanoma; 10 µM 28.5% | SK-MEL-2 melanoma; 10 µM 122%

O=C1c2cccc3cc([N+](=O)[O-])cc(c23)C(=O)N1CCN1CCCC1
inactive: PC-3 prostate; 10 µM 14.4%
active: HCT-15 colon; 10 µM -7.27% | HT29 colon; 10 µM 2.59% | SNB-75 CNS; 10 µM -15.1% | SNB-19 CNS; 10 µM -0.129% | U251 CNS; 10 µM -12.3% | SK-MEL-5 melanoma; 10 µM -88.6% | SK-MEL-2 melanoma; 10 µM 4.73%

O=Nc1ccc(Nc2ccccc2)cc1
inactive: HCT-15 colon; 10 µM 81.2% | HT29 colon; 10 µM 95.1% | SNB-75 CNS; 10 µM 80.4% | SNB-19 CNS; 10 µM 98.3% | U251 CNS; 10 µM 87.8% | PC-3 prostate; 10 µM 82.8% | SK-MEL-5 melanoma; 10 µM 87.9% | UACC-62 melanoma 96.9% | SK-MEL-2 melanoma; 10 µM 109%

CCC(=O)Oc1ccc(/C=N/NC(N)=S)nc1
inactive: HCT-15 colon; 10 µM 65% | HT29 colon; 10 µM 60.8% | SNB-75 CNS; 10 µM 41% | SNB-19 CNS; 10 µM 72.7% | U251 CNS; 10 µM 27.3% | PC-3 prostate; 10 µM 54.1% | SK-MEL-5 melanoma; 10 µM 31% | LOX IMVI melanoma 18.1% | SK-MEL-2 melanoma; 10 µM 53.2%

O=C(CNS(=O)(=O)Cc1ccccc1)NNc1ccccc1
inactive: HCT-15 colon; 10 µM 27.8% | HT29 colon; 10 µM 81.5% | SNB-75 CNS; 10 µM 76.8% | SNB-19 CNS; 10 µM 88.3% | U251 CNS; 10 µM 82.7% | PC-3 prostate; 10 µM 63.2% | SK-MEL-5 melanoma; 10 µM 47.5% | SK-MEL-2 melanoma; 10 µM 97.1%

Cn1c2nc3ccccc3c-2nc2ccccc21
inactive: HCT-15 colon; 10 µM 94.9% and 85.2% | HT29 colon; 10 µM 99.7% and 103% | SNB-75 CNS; 10 µM 101% and 81.1% | SNB-19 CNS; 10 µM 88.8% and 82.8% | U251 CNS; 10 µM 91.4% and 90.2% | PC-3 prostate; 10 µM 95.4% and 99.7% | SK-MEL-5 melanoma; 10 µM 82.5% and 65.6% | SK-MEL-2 melanoma; 10 µM 113% and 112%

O=C1C(Cl)=C(Cl)C(Cl)(Cl)C(Cl)C1(Cl)Cl (stereo not given)
inactive: HCT-15 colon; 10 µM 91.3% | HT29 colon; 10 µM 99.5% | SNB-75 CNS; 10 µM 88.9% | SNB-19 CNS; 10 µM 108% | U251 CNS; 10 µM 103% | PC-3 prostate; 10 µM 101% | SK-MEL-5 melanoma; 10 µM 106% | SK-MEL-2 melanoma; 10 µM 100%

Cc1cc(O)c2c(c1O)C(=O)C13C(=C2O)C(=O)C2C(O)C1C1C(O)C3C(=O)C3=C(O)c4c(O)cc(C)c(O)c4C(=O)C321 (stereo not given)
inactive: HCT-15 colon; 10 µM 16.4% | SNB-75 CNS; 10 µM 20% | U251 CNS; 10 µM 12.3% | PC-3 prostate; 10 µM 10.3%
active: HT29 colon; 10 µM 3.7% | SNB-19 CNS; 10 µM 5.61% | SK-MEL-5 melanoma; 10 µM -74.9% | UACC-62 melanoma -48.1% | SK-MEL-2 melanoma; 10 µM -6.64%

CC(=O)O[C@H]1C(=O)[C@@]2(C)[C@H]([C@H](OC(=O)c3ccccc3)[C@]3(O)C[C@H](OC(=O)[C@H](O)[C@@H](NC(=O)c4ccccc4)c4ccccc4)C(C)=C1C3(C)C)[C@]1(OC(C)=O)CO[C@@H]1C[C@@H]2O
inactive: HCT-15 colon; 0.01 µM 87.3% | HCT-15 colon; 2.5 µM 13.2% | HCT-15 colon; 5 µM 12.4% | SNB-19 CNS; 0.01 µM 30% | SNB-19 CNS; 2.5 µM 25.9% | SNB-19 CNS; 5 µM 30.1% | SNB-19 CNS; 10 µM 31.4% and 35.6% | U251 CNS; 0.01 µM 27.9% | U251 CNS; 2.5 µM 12.3% | U251 CNS; 5 µM 13.9% | U251 CNS; 10 µM 10.6% and 15.9% | PC-3 prostate; 0.01 µM 25% | PC-3 prostate; 2.5 µM 26.2% | PC-3 prostate; 5 µM 34.7% | SK-MEL-5 melanoma; 0.01 µM 18% | SK-MEL-5 melanoma; 5 µM 17.5% | SK-MEL-5 melanoma; 10 µM 34.6% and 13% | SK-MEL-2 melanoma; 0.01 µM 72.5% | SK-MEL-2 melanoma; 5 µM 21.3% | SK-MEL-2 melanoma; 10 µM 25.7% and 32%
active: HT29 colon; 0.01 µM 3.27% | HT29 colon; 2.5 µM -29.4% | HT29 colon; 5 µM -21.4% | HT29 colon; 10 µM -21.5% and -18.2% | SNB-75 CNS; 0.01 µM -1.17% | SNB-75 CNS; 2.5 µM -28% | SNB-75 CNS; 5 µM -16.7% | SNB-75 CNS; 10 µM -38.5% and -19.3% | SK-MEL-5 melanoma; 2.5 µM 4.29% | SK-MEL-2 melanoma; 2.5 µM 3.85%
-26.2% (active) and 11.5% (inactive): HCT-15 colon; 10 µM
-45.5% (active) and 37.3% (inactive): PC-3 prostate; 10 µM

N#C/C(=C/N1C(=O)/C(=C/c2ccc([N+](=O)[O-])cc2)SC1=S)c1nc2ccccc2s1
inactive: HCT-15 colon; 10 µM 95.6% | HT29 colon; 10 µM 98.6% | SNB-75 CNS; 10 µM 84.5% | SNB-19 CNS; 10 µM 86.4% | U251 CNS; 10 µM 69.4% | PC-3 prostate; 10 µM 79.7% | SK-MEL-5 melanoma; 10 µM 63.5% | SK-MEL-2 melanoma; 10 µM 94.4%

N#CC(=C1C=CC(=NO)C=C1)c1ccccc1
active: HCT-15 colon; 10 µM 9.7% | HT29 colon; 10 µM 1.57% | SNB-75 CNS; 10 µM -1.66% | U251 CNS; 10 µM 9.88% | PC-3 prostate; 10 µM 3.44% | SK-MEL-5 melanoma; 10 µM 2.56%
inactive: SNB-19 CNS; 10 µM 59.6% | SK-MEL-2 melanoma; 10 µM 41.1%

S=P(N1CC1)(N1CC1)N1CC1
inactive: HCT-15 colon; 10 µM 106% and 84.9% | HCT-15 colon; 100 µM 57.5% | HT29 colon; 10 µM 99.6% and 83.1% | HT29 colon; 100 µM 54.6% | SNB-75 CNS; 10 µM 109% and 69% | SNB-75 CNS; 100 µM 43.2% | SNB-19 CNS; 10 µM 102% and 101% | SNB-19 CNS; 100 µM 37.3% | U251 CNS; 10 µM 105% and 84.1% | U251 CNS; 100 µM 43.7% | PC-3 prostate; 10 µM 97.5% and 90.9% | PC-3 prostate; 100 µM 52.7% | SK-MEL-5 melanoma; 10 µM 96.9% and 92.8% | SK-MEL-5 melanoma; 100 µM 48.6% | SK-MEL-2 melanoma; 10 µM 116% and 93.3% | SK-MEL-2 melanoma; 100 µM 113%

CN(C)c1ccc(/C=C/c2ccnc3ccccc23)cc1N
inactive: HCT-15 colon; 10 µM 59.5% | HT29 colon; 10 µM 58.5% | SNB-75 CNS; 10 µM 85.8% | SNB-19 CNS; 10 µM 80.2% | U251 CNS; 10 µM 66.7% | PC-3 prostate; 10 µM 60.4% | SK-MEL-5 melanoma; 10 µM 13.6% | SK-MEL-2 melanoma; 10 µM 67.5%

S=C1SCN(CCc2ccccc2)CN1CCc1ccccc1
inactive: HCT-15 colon; 10 µM 95.1% | HT29 colon; 10 µM 95.8% | SNB-75 CNS; 10 µM 87.5% | SNB-19 CNS; 10 µM 105% | U251 CNS; 10 µM 91.3% | PC-3 prostate; 10 µM 93.6% | SK-MEL-5 melanoma; 10 µM 89% | SK-MEL-2 melanoma; 10 µM 105%
